# Reference: PubChem BioAssay (EPA / NIEHS)
# Inconclusive results are not listed. Activity calls are given as the source filed them. How the source made its calls: active means hit-call score of the fitted dose curve at least 0.9, where 1 is the maximum; inconclusive means response in the unintended direction; inactive means score below 0.9.
# What was measured:
# [1] = ACEA_ER_AUC_viability: ACEA Biosciences xCELLigence Real-Time Cell Analysis on Estrogen Receptor Agonism for Viability (AID 2283782);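 further: continuous compound exposure with impedance area under curve over 80 h; hit means loss of impedance signal meaning reduced cell growth or viability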
# Procedure, shortened: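 T-47D human breast cells in phenol red-free RPMI1640 with 10% charcoal-stripped FBS were dosed with an 8-point 1:4 dilution series from 100 uM top final concentration, in duplicate. Impedance-based growth was followed for 80 h; AUC analysed versus DMSO.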
# AR (gene 367) [2] = target: AR (gene 367) (UniProt P10275); test: ACEA_AR_agonist_80hr: ACEA Biosciences xCELLigence Real-Time Cell Analysis on Androgen Receptor Agonism for Proliferation (AID 2283783);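 further: hits increase impedance growth signal above DMSO baseline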
# Chain of AR (gene 367) (P10275 whole entry, looked up): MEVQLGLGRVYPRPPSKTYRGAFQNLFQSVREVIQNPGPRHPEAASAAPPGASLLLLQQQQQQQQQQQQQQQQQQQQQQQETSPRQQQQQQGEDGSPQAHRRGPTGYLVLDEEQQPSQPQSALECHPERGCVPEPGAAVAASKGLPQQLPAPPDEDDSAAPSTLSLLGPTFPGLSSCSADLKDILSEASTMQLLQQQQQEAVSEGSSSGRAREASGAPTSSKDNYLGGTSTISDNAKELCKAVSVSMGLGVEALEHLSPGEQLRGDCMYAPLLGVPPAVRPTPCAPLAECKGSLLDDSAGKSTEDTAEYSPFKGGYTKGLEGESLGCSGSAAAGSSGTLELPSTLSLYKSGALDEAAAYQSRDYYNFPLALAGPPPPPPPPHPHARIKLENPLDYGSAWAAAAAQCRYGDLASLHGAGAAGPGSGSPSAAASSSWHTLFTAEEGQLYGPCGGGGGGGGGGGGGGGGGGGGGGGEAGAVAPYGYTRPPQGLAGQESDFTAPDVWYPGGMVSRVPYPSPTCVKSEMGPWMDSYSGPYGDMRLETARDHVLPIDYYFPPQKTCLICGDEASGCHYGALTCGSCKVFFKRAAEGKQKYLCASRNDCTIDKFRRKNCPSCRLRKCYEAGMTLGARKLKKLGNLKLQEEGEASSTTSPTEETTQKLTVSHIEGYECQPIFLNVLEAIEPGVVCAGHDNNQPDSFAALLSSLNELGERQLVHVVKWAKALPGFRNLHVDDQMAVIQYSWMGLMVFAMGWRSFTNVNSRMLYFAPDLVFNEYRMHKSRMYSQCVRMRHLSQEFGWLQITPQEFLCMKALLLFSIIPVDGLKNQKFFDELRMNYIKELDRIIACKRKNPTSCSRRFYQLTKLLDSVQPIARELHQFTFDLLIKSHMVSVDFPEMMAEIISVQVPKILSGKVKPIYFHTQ
# Procedure, shortened: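 22Rv1 human prostate cancer cells were seeded after preconditioning in assay medium and monitored overnight, then dosed in an eight-point 1:4 dilution series from 100 uM (≤0.5% DMSO). Impedance-based growth was read at 80 h, gain-of-signal versus DMSO.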
# [3] = STM_H9_NormalizedViability: Cytotoxicity Assessment at 120 hours in the Stemina devTOX quickPredict H9 human embryonic stem cell (hESC)-based Assay (AID 2283784)
# Procedure, shortened: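 Undifferentiated H9 hESCs kept pluripotent were exposed to compound, with media and chemical replaced every 24h. CellTiter-Fluor protease-substrate fluorescence was background-corrected and normalized per plate to the 0.1% DMSO vehicle; signal loss indicates reduced viability.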
# AR (gene 367) [4] = target: AR (gene 367) (UniProt P10275); test: ACEA_AR_antagonist_80hr: ACEA Biosciences xCELLigence Real-Time Cell Analysis on Androgen Receptor Antagonism for Proliferation (AID 2283787);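 further: hits lower the impedance growth signal relative to DMSO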
# Procedure, shortened: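 Impedance readout (RT-CES), 80 h post-dose; loss-of-signal vs DMSO baseline. 22Rv1 cells in assay medium. Compounds: 8-pt 1:4 series, max 100 uM final, up to 0.5% DMSO; n = 2.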
# [5] = ATG_M_06_XSP1: Attagene TRANS-FACTORIAL Multi-Species (XSP1) HepG2 Assay for M06 Transcription Factor (Internal Marker) (AID 2283790)
# Procedure, shortened: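 Transfected HepG2 multi-reporter system treated 24 h in the presence of 3 nM 6-alpha-fluorotestosterone. The M06 internal marker transcript was quantified by RT-PCR with capillary electrophoresis as a background control, and gain of signal was scored versus DMSO.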
# [6] = ATG_M_61_XSP1: Attagene TRANS-FACTORIAL Multi-Species (XSP1) HepG2 Assay for M61 Transcription Factor (Internal Marker) (AID 2283797)
# Procedure, shortened: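 HepG2 cells transiently transfected with multiplexed GAL4-driven reporter units, dosed 24 h with 3 nM 6-alpha-fluorotestosterone present. Reporter mRNA quantified by RT-PCR, 6-FAM labelling, HpaI digestion and capillary electrophoresis; internal-marker background control, gain of signal versus DMSO.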
# [7] = ATG_M_32_XSP1: Attagene TRANS-FACTORIAL Multi-Species (XSP1) HepG2 Assay for M32 Transcription Factor (Internal Marker) (AID 2283799)
# Procedure, shortened: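 HepG2 cells transiently transfected with multi-species TRANS reporter units, dosed 24 h with 3 nM 6-alpha-fluorotestosterone present. Internal-marker reporter mRNA quantified by RT-PCR and capillary electrophoresis; positive-direction fit versus DMSO.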
# [8] = target: Peroxisome proliferator-activated receptor gamma (Homo sapiens) (UniProt P37231); test: ATG_hPPARg_XSP1: Attagene TRANS-FACTORIAL Multi-Species (XSP1) HepG2 Assay for human Peroxisome Proliferator-activated Receptor gamma (PPARg) (AID 2283800)
# Chain of Peroxisome proliferator-activated receptor gamma (Homo sapiens) (P37231 whole entry, looked up, the tested form may be a part): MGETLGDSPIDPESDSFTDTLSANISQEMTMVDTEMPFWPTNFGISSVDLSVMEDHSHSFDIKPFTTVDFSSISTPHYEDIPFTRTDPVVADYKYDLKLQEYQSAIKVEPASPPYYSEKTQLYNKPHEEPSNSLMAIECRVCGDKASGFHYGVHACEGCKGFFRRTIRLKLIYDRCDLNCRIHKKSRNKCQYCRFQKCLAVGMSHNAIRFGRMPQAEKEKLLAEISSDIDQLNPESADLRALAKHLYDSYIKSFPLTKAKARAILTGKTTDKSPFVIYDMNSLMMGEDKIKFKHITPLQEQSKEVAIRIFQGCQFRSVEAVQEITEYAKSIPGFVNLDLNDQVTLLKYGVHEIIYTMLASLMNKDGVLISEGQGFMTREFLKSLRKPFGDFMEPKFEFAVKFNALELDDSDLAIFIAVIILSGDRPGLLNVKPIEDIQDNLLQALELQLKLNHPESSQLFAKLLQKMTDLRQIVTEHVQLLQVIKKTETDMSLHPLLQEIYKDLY
# Procedure, shortened: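 HepG2 cells transiently transfected with GAL4-UAS reporter units carrying chimeric NR-Gal4 proteins; 3 nM 6-alpha-fluorotestosterone present. After 24 h dosing, reporter mRNA quantified by RT-PCR and capillary electrophoresis; gain of signal relative to DMSO.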
compound,measurement,setting,value
CCN(CC)C(=S)SSC(=S)N(CC)CC,AC50,[1],25.4 µM (active)
same,outcome,AR (gene 367) [2],inactive
same,AC50,[3],0.309 µM (active)
same,AC50,AR (gene 367) [4],25.6 µM (active)
same,outcome,[5],inactive
same,outcome,[6],inactive
same,outcome,[7],inactive
same,outcome,[8],inactive
CCCCOC(=O)c1ccccc1,outcome,AR (gene 367) [2],inactive
COc1cc(C(C)C)c2c(c1)S(=O)(=O)N(COc1cc(=O)n3cccc(OCCN4CCCCC4)c3n1)C2=O,AC50,[1],17.4 µM (active)
same,outcome,AR (gene 367) [2],inactive
same,AC50,AR (gene 367) [4],18 µM (active)
Cc1ncc([C@@H](CCCCCCc2ccc3c(n2)NCCC3)CC(=O)O)cn1,AC50,[1],0.00382 µM (active)
same,outcome,[3],inactive
OCCOCCOCCO,outcome,AR (gene 367) [2],inactive
same,outcome,AR (gene 367) [4],inactive
COCc1nnc(-c2ccc[n+]([O-])c2)n1-c1c(Cl)c(Cl)cc2[nH]c(=O)c(=O)[nH]c12,outcome,AR (gene 367) [4],inactive
COS(C)(=O)=O,AC50,[3],70.5 µM (active)
O=c1[nH]cnc2c1ncn2[C@H]1CC[C@@H](CO)O1,outcome,[3],inactive
Cc1nc(-c2ccccn2)ncc1C(=O)Nn1cc(C)c2cc(F)ccc21,AC50,AR (gene 367) [2],0.000427 µM (active)
same,outcome,[3],inactive
